Data as given in PubChem BioAssay (NCI).
This is part of a sample that, as a whole, favours compounds with a hit. Of some 79,000 tested, about 15% had one in any assay. Calls of active or inactive are those of the source. Rule as the data show it: active = growth inhibition above about 70%; inactive = the rest.

Tests used:
[1] = NCI Yeast Anticancer Drug Screen. Data for the wt2 strain (AID 169); conditions: S. cerevisiae wt2 strain growth inhibition, hits give high values
How it was run: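 Values express reduction in yeast growth under compound treatment, referenced to vehicle-treated cells.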

[2] = NCI Yeast Anticancer Drug Screen. Data for the mlh1 strain (AID 171);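 also: 0% = growth of vehicle-treated control cultures of the same strain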; conditions: S. cerevisiae mlh1 strain growth inhibition, hits give high values
How it was run: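 Steps: expose the defined-mutant yeast strain to compound; expose a parallel culture to vehicle; measure growth; express compound effect as inhibition relative to the vehicle culture.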

[3] = NCI Yeast Anticancer Drug Screen. Data for the sgs1 strain (AID 173);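 also: 0% = growth of vehicle-only control cultures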; conditions: S. cerevisiae sgs1 mutant, hits give high values
How it was run: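 Treat defined-mutant yeast with compound; measure growth; calculate inhibition relative to vehicle-treated cells.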

[4] = NCI Yeast Anticancer Drug Screen. Data for the mlh1 rad18 strain (AID 175); conditions: S. cerevisiae mlh1 rad18 strain growth inhibition, hits give high values
How it was run: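 Test agents were incubated with a yeast strain of defined genotype (DNA damage repair defect). Inhibition of growth was derived by comparison with vehicle-exposed cultures.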

[5] = NCI Yeast Anticancer Drug Screen. Data for the rad18 strain (AID 177); conditions: S. cerevisiae rad18 mutant growth inhibition, hits give high values
How it was run: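 A genetically defined yeast mutant impaired in DNA damage repair was treated with test compounds, then its growth was measured against cultures receiving vehicle alone.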

[6] = NCI Yeast Anticancer Drug Screen. Data for the rad52 strain (AID 147);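 also: 0% = growth of vehicle-treated control cultures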; conditions: S. cerevisiae rad52 mutant growth inhibition, hits give high values
How it was run: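 Screen used a yeast mutant impaired in DNA repair. After compound exposure, growth was measured. Values reflect inhibition compared with vehicle-treated cells.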

[7] = NCI Yeast Anticancer Drug Screen. Data for the wt1 strain (AID 149);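 also: 0% = growth of vehicle-treated wt1 cultures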; conditions: S. cerevisiae wt1 strain (SPY 50644) growth inhibition, hits give high values
How it was run: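 Each compound is tested on wt1 yeast and the loss of growth versus vehicle gives the inhibition value.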

[8] = NCI Yeast Anticancer Drug Screen. Data for the rad50EPP+ strain (AID 151);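 also: 0% = growth of vehicle-treated control cultures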; conditions: S. cerevisiae rad50 mutant strain, hits give high values
How it was run: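 Exposing the rad50EPP+ strain to each compound, growth was compared with vehicle-only cultures to give inhibition.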

[9] = NCI Yeast Anticancer Drug Screen. Data for the mgt1 strain (AID 153); conditions: S. cerevisiae mgt1 mutant growth inhibition, hits give high values
How it was run: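 Genetically defined yeast (mgt1) treated with compound; inhibition of growth expressed against vehicle-treated controls.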

[10] = NCI Yeast Anticancer Drug Screen. Data for the rad50 strain (AID 155);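 also: 0% = growth of vehicle-only cultures of the same strain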; conditions: S. cerevisiae rad50 strain growth inhibition, hits give high values
How it was run: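 Vehicle-treated cultures provide the reference for the growth inhibition reported for compound-exposed, repair-deficient yeast.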

[11] = NCI Yeast Anticancer Drug Screen. Data for the mec2-1 strain (AID 157); conditions: S. cerevisiae mec2-1 strain, hits give high values
How it was run: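 Readout is yeast growth inhibition, normalised to vehicle-treated controls, in the mec2-1 strain exposed to compound.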

[12] = NCI Yeast Anticancer Drug Screen. Data for the rad14 strain (AID 159);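 also: 0% = growth of vehicle-treated control cultures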; conditions: S. cerevisiae rad14 strain growth inhibition, hits give high values
How it was run: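 Inhibition of growth is reported for a repair-deficient yeast mutant following compound treatment, calculated relative to cultures that received vehicle.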

[13] = NCI Yeast Anticancer Drug Screen. Data for the sgs1 mgt1 strain (AID 161);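 also: 0% = growth of cultures given vehicle only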; conditions: S. cerevisiae sgs1 mgt1 strain, hits give high values
How it was run: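 Compounds are added to genetically altered yeast, and growth is compared with cultures given vehicle alone to give percent inhibition.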

[14] = NCI Yeast Anticancer Drug Screen. Data for the CLN2oe strain (AID 163);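 also: 0% = growth of vehicle-only control cultures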; conditions: S. cerevisiae CLN2oe strain, hits give high values
How it was run: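 Values reflect how much compound exposure reduced yeast growth, referenced to vehicle-exposed cells. Assay organism is a strain with a defined genetic change affecting cell-cycle control.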

[15] = NCI Yeast Anticancer Drug Screen. Data for the cln2 rad14 strain (AID 165);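 also: 0% = growth equal to vehicle treated cultures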; conditions: S. cerevisiae cln2 rad14 strain, hits give high values
How it was run: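 Relative to vehicle controls, growth inhibition of compound-treated cln2 rad14 yeast was recorded.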

[16] = NCI Yeast Anticancer Drug Screen. Data for the bub3 strain (AID 167); conditions: S. cerevisiae bub3 mutant strain, hits give high values
How it was run: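 Mutant yeast screening strain plus compound; vehicle-treated cultures serve as the 0% inhibition reference.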

[17] = at 5.0 µM (retest, dose inferred, filed as 0.5)
[18] = at 50.0 µM (retest, dose inferred, filed as 5.0)

Measured: growth inhibition

Cc1cc(NCCCCCCCCNc2cc(C)nc3cc(N)ccc23)c2ccc(N)cc2n1
active: [1]; at 33.0 µM 97% | [1]; at 100.0 µM 95% | [2]; at 11.0 µM 92% | [2]; at 33.0 µM 97% | [2]; at 100.0 µM 94% | [3]; at 33.0 µM 95% | [3]; at 100.0 µM 94% | [4]; [18] 98% | [4]; at 50.0 µM 89.2% | [5]; at 33.0 µM 97% | [5]; at 100.0 µM 93%
inactive: [1]; at 1.2 µM -39% | [1]; at 3.7 µM -36% | [1]; at 11.0 µM 55% | [2]; at 1.2 µM -88% | [2]; at 3.7 µM -63% | [3]; at 1.2 µM -64% | [3]; at 3.7 µM -72% | [3]; at 11.0 µM 65% | [4]; [17] 7% | [5]; at 1.2 µM -45% | [5]; at 3.7 µM -65% | [5]; at 11.0 µM 66%

CC(=O)Nc1ccc(/C=C/[N+](=O)[O-])cc1
active: [6]; at 100.0 µM 97% | [7]; at 100.0 µM 75% | [8]; at 33.0 µM 72% | [8]; at 100.0 µM 82% | [9]; at 100.0 µM 99% | [10]; at 33.0 µM 91% | [10]; [18] 94% | [10]; at 50.0 µM 85% | [10]; at 100.0 µM 98% | [11]; at 100.0 µM 95% | [12]; at 100.0 µM 99% | [13]; [18] 72% | [14]; at 100.0 µM 71% | [16]; at 100.0 µM 72% | [1]; at 100.0 µM 91% | [2]; at 100.0 µM 96% | [3]; at 100.0 µM 99% | [4]; [18] 91% | [4]; at 50.0 µM 94% | [5]; at 100.0 µM 92%
inactive: [6]; at 1.2 µM 19% | [6]; at 3.7 µM 23% | [6]; at 11.0 µM 43% | [6]; at 33.0 µM 69% | [7]; at 1.2 µM -1% | [7]; at 3.7 µM -3% | [7]; at 11.0 µM -4% | [7]; at 33.0 µM 6% | [8]; at 1.2 µM 22% | [8]; at 3.7 µM 42% | [8]; at 11.0 µM 51% | [9]; at 1.2 µM -2% | [9]; at 3.7 µM -4% | [9]; at 11.0 µM -1% | [9]; at 33.0 µM 20% | [10]; at 1.2 µM 31% | [10]; at 3.7 µM 35% | [10]; [17] -66% | [10]; at 11.0 µM 67% | [11]; at 1.2 µM -1% | [11]; at 3.7 µM -2% | [11]; [17] -42% | [11]; at 11.0 µM 14% | [11]; at 33.0 µM 3% | [11]; [18] 33% | [11]; at 50.0 µM 53.4% | [12]; at 1.2 µM 2% | [12]; at 3.7 µM 11% | [12]; at 11.0 µM 18% | [12]; at 33.0 µM 40% | [13]; [17] -43% | [13]; at 50.0 µM 47.6% | [14]; at 1.2 µM -3% | [14]; at 3.7 µM -1% | [14]; at 11.0 µM 3% | [14]; at 33.0 µM 10% | [15]; [17] -55% | [15]; [18] -19% | [15]; at 50.0 µM 46.2% | [16]; at 1.2 µM -4% | [16]; at 3.7 µM -5% | [16]; [17] -61% | [16]; at 11.0 µM 1% | [16]; at 33.0 µM 6% | [16]; [18] 43% | [16]; at 50.0 µM 68.8% | [1]; at 1.2 µM -4% | [1]; at 3.7 µM -3% | [1]; at 11.0 µM -4% | [1]; at 33.0 µM 11% | [2]; at 1.2 µM -1% | [2]; at 3.7 µM -6% | [2]; at 11.0 µM 1% | [2]; at 33.0 µM 22% | [3]; at 1.2 µM -3% | [3]; at 3.7 µM 11% | [3]; at 11.0 µM 15% | [3]; at 33.0 µM 52% | [4]; [17] -96% | [5]; at 1.2 µM 3% | [5]; at 3.7 µM 6% | [5]; at 11.0 µM 12% | [5]; at 33.0 µM 25%
